3 compounds from PubChem BioAssay (EPA / NIEHS) can be followed below.

SMILES strings stand for the structures. Activity calls are given as the source filed them. The calls were made as follows: active = hit-call score of the fitted dose curve at least 0.9, where 1 is the maximum; inactive = score below 0.9.

In general, AC50 refers to the midpoint of the concentration-response curve, whichever way the signal moves.

Common to all, as to settings: mRNA level, 48 h; actives raise or lower the signal
Read-out in assay [1]: Lipoprotein lipase (LPL), LPL (gene 4023)
Description: LTEA_HepaRG_LPL: Life Technologies and Expression Analysis (LTEA) Assay for Lipoprotein lipase (LPL) using HepaRG (AID 2283515). In outline: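 Differentiated HepaRG cells, plated 48 h, then exposed 48 h in serum-free induction medium to 8 concentrations (top 100 uM, half-log steps) in 0.5% DMSO, duplicate. LPL mRNA measured by qRT-PCR, normalized to ACTB, GAPDH and POLR2A.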

Read-out in assay [2]: MicroRNA 122 (MIR122), gene 406906
In words: LTEA_HepaRG_MIR122: Life Technologies and Expression Analysis (LTEA) Assay for MicroRNA 122 (MIR122) using HepaRG (AID 2283516). Also: the transcript read is the microRNA miR-122. In outline:
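Differentiated human HepaRG cells in serum-free induction medium exposed 48 h to 8 half-log concentrations from 100 uM in 0.5% DMSO, duplicate. MIR122 quantified by Fluidigm TaqMan qRT-PCR, normalised to ACTB, GAPDH, POLR2A; fold change fitted bidirectionally versus DMSO.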

Read-out in assay [3]: matrix metalloproteinase-10 (MMP10), MMP10 (gene 4319)
Description: LTEA_HepaRG_MMP10: Life Technologies and Expression Analysis (LTEA) Assay for matrix metalloproteinase-10 (MMP10) using HepaRG (AID 2283517). In outline: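 Differentiated HepaRG cells in serum-free induction medium exposed 48 h in duplicate to 8-point half-log series up to 100 uM in 0.5% DMSO. mRNA quantified by qRT-PCR, normalised to ACTB, GAPDH, POLR2A; bidirectional fit versus DMSO.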

Read-out in another assay: MYC, MYC (gene 4609)
Description: LTEA_HepaRG_MYC: Life Technologies and Expression Analysis (LTEA) Assay for MYC using HepaRG (AID 2283518). The procedure, abridged:
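Differentiated human HepaRG cells, plated 48 h then switched to serum-free induction medium, were exposed in duplicate for 48 h to 8-point half-log series up to 100 uM in 0.5% DMSO. MYC mRNA measured by qRT-PCR, normalized to ACTB/GAPDH/POLR2A.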

Read-out in assay [4]: matrix metalloproteinase-3 (MMP3), MMP3 (gene 4314)
Description: LTEA_HepaRG_MMP3: Life Technologies and Expression Analysis (LTEA) Assay for matrix metalloproteinase-3 (MMP3) using HepaRG (AID 2283519). In outline:
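HepaRG cells (~100,000/well) in serum-free induction medium were dosed in duplicate for 48 h with an 8-point half-log series from 100 uM, 0.5% DMSO. MMP3 mRNA was quantified by Fluidigm TaqMan qRT-PCR, normalized to three housekeeping genes.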

Read-out in assay [5]: Paternally Expressed 10 (PEG10), PEG10 (gene 23089)
In words: LTEA_HepaRG_PEG10: Life Technologies and Expression Analysis (LTEA) Assay for Paternally Expressed 10 (PEG10) using HepaRG (AID 2283520). In outline:
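Differentiated HepaRG cells exposed 48 h in serum-free induction medium to eight half-log concentrations topping at 100 uM, 0.5% DMSO, in duplicate. PEG10 mRNA quantified by TaqMan qRT-PCR, normalized to ACTB, GAPDH and POLR2A; bidirectional fit versus DMSO.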

Read-out in assay [6]: Nuclear factor NF-kappa-B p105 subunit (Homo sapiens) (UniProt P19838)
Description: LTEA_HepaRG_NFKB1: Life Technologies and Expression Analysis (LTEA) Assay for Nuclear Factor Kappa B Subunit 1 (NFKB1) using HepaRG (AID 2283521).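 As to outcome: TaqMan qRT-PCR transcript normalised to ACTB GAPDH and POLR2A housekeeping genes.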 In outline:
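Differentiated human HepaRG cells in serum-free induction medium with 0.5% DMSO were exposed for 48 h to eight half-log concentrations, top 100 uM, in duplicate. NFKB1 mRNA measured by Fluidigm TaqMan qRT-PCR, normalised to ACTB, GAPDH and POLR2A; bidirectional fit versus DMSO.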

Read-out in assay [7]: Protein phosphatase 2A (PPP2R4), PTPA (gene 5524)
Description: LTEA_HepaRG_PPP2R4: Life Technologies and Expression Analysis (LTEA) Assay for Protein phosphatase 2A (PPP2R4) using HepaRG (AID 2283522). In outline: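 Differentiated human HepaRG cells in serum-free induction medium were exposed 48 h to 8 concentrations (top 100 µM, half-log steps, duplicate) in 0.5% DMSO. PPP2R4 mRNA was measured by TaqMan qRT-PCR, normalised to ACTB, GAPDH and POLR2A, and fitted bidirectionally versus DMSO.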

Read-out in assay [8]: Phosphatase and tensin (PTEN), PTEN (gene 5728)
In words: LTEA_HepaRG_PTEN: Life Technologies and Expression Analysis (LTEA) Assay for Phosphatase and tensin (PTEN) using HepaRG (AID 2283523). In outline:
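HepaRG cells, 48 h after plating, exposed in duplicate for 48 h in serum-free induction medium to 8 half-log concentrations up to 100 uM (0.5% DMSO). PTEN mRNA by qRT-PCR, normalized to ACTB, GAPDH, POLR2A; bidirectional fit versus DMSO.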

Read-out in assay [9]: solute carrier (SLC22A1), SLC22A1 (gene 6580)
In words: LTEA_HepaRG_SLC22A1: Life Technologies and Expression Analysis (LTEA) Assay for solute carrier (SLC22A1) using HepaRG (AID 2283524). In outline: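 Differentiated human HepaRG cells in serum-free induction medium, exposed 48 h in duplicate to 8-point half-log series from 100 µM top in 0.5% DMSO. SLC22A1 mRNA by TaqMan qRT-PCR normalized to ACTB, GAPDH, POLR2A; bidirectional fit versus DMSO.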

Read-out in assay [10]: Pyruvate Dehydrogenase Kinase 4 (PDK4), PDK4 (gene 5166)
In words: LTEA_HepaRG_PDK4: Life Technologies and Expression Analysis (LTEA) Assay for Pyruvate Dehydrogenase Kinase 4 (PDK4) using HepaRG (AID 2283525). The procedure, abridged: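 HepaRG cells plated 48 h, then switched to serum-free induction medium and exposed in duplicate for 48 h to 8 half-log concentrations from 100 uM in 0.5% DMSO. PDK4 mRNA measured by qRT-PCR, normalized to ACTB, GAPDH and POLR2A; bidirectional fit versus DMSO.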

Read-out in assay [11]: NAD(P)H dehydrogenase [quinone] 1 (NQO1), NQO1 (gene 1728)
In words: LTEA_HepaRG_NQO1: Life Technologies and Expression Analysis (LTEA) Assay for NAD(P)H dehydrogenase [quinone] 1 (NQO1) using HepaRG (AID 2283526). The procedure, abridged:
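Differentiated human HepaRG cells in serum-free induction medium, dosed in duplicate for 48 h at 8 half-log concentrations up to 100 uM in 0.5% DMSO. NQO1 mRNA by qRT-PCR normalized to ACTB, GAPDH, POLR2A; bidirectional fit versus DMSO baseline.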

Read-out in assay [12]: Nuclear factor erythroid 2-related factor 2 (Homo sapiens) (UniProt Q16236)
Description: LTEA_HepaRG_NFE2L2: Life Technologies and Expression Analysis (LTEA) Assay for Nuclear factor erythroid 2-related factor 2 (NFE2L2) Transcription Factor using HepaRG (AID 2283527).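 Also: TaqMan qRT-PCR transcript level normalised to ACTB GAPDH and POLR2A housekeeping genes.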 In outline:
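Differentiated human HepaRG cells, serum-free induction medium, exposed 48 h in duplicate to eight half-log concentrations up to 100 uM in 0.5% DMSO. NFE2L2 mRNA by Fluidigm TaqMan qRT-PCR, normalised to ACTB, GAPDH, POLR2A; bidirectional change versus DMSO.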

Read-out in assay [13]: succinate dehydrogenase complex iron sulfur subunit B (SDHB), SDHB (gene 6390)
In words: LTEA_HepaRG_SDHB: Life Technologies and Expression Analysis (LTEA) Assay for succinate dehydrogenase complex iron sulfur subunit B (SDHB) using HepaRG (AID 2283528). The procedure, abridged:
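HepaRG cells (~100,000/well, plated 48 h) exposed in duplicate for 48 h in serum-free induction medium to 8-point half-log series from 100 uM in 0.5% DMSO; mRNA by qRT-PCR normalised to ACTB, GAPDH, POLR2A; bidirectional fit versus DMSO.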

Read-out in assay [14]: Signal transducer and activator of transcription 3 (Homo sapiens) (UniProt P40763)
In words: LTEA_HepaRG_STAT3: Life Technologies and Expression Analysis (LTEA) Assay for Signal transducer and activator of transcription (STAT3) using HepaRG (AID 2283529). The procedure, abridged: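 Differentiated HepaRG cells, serum-free induction medium, dosed 48 h in duplicate, 8 half-log concentrations from 100 uM in 0.5% DMSO. STAT3 mRNA by qRT-PCR, normalised to ACTB, GAPDH, POLR2A; bidirectional fit versus DMSO.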

Read-out in assay [15]: solute carrier (SLCO1B1), SLCO1B1 (gene 10599)
In words: LTEA_HepaRG_SLCO1B1: Life Technologies and Expression Analysis (LTEA) Assay for solute carrier (SLCO1B1) using HepaRG (AID 2283530). The procedure, abridged: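 Differentiated human HepaRG cells, plated 48 h, switched to serum-free induction medium and exposed in duplicate for 48 h to 8 half-log concentrations (top 100 uM) in 0.5% DMSO. SLCO1B1 mRNA by TaqMan qRT-PCR, normalized to ACTB/GAPDH/POLR2A.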

Read-out in assay [16]: sulfotransferase 2A1 (SULT2A1), SULT2A1 (gene 6822)
Description: LTEA_HepaRG_SULT2A1: Life Technologies and Expression Analysis (LTEA) Assay for sulfotransferase 2A1 (SULT2A1) using HepaRG (AID 2283531). In outline:
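Differentiated human HepaRG cells in serum-free induction medium were exposed for 48 h to eight half-log concentrations (top 100 uM, 0.5% DMSO). SULT2A1 mRNA was measured by qRT-PCR, normalized to ACTB, GAPDH and POLR2A, and fitted bidirectionally against DMSO.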

Read-out in assay [17]: Transforming Growth Factor (TGFA), TGFA (gene 7039)
Description: LTEA_HepaRG_TGFA: Life Technologies and Expression Analysis (LTEA) Assay for Transforming Growth Factor (TGFA) using HepaRG (AID 2283532). The procedure, abridged: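 Differentiated HepaRG cells exposed 48 hours in serum-free induction medium, 0.5% DMSO vehicle, 8-point half-log series from 100 uM, in duplicate. TGFA mRNA by TaqMan qRT-PCR, normalised to ACTB, GAPDH, POLR2A; bidirectional fit versus DMSO.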

Read-out in assay [18]: Transforming Growth Factor (TGFB1), TGFB1 (gene 7040)
In words: LTEA_HepaRG_TGFB1: Life Technologies and Expression Analysis (LTEA) Assay for Transforming Growth Factor (TGFB1) Transporter using HepaRG (AID 2283533). The procedure, abridged: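 Differentiated human HepaRG cells in serum-free induction medium were exposed in duplicate for 48 h to eight concentrations (top 100 uM, half-log steps, 0.5% DMSO). TGFB1 mRNA was quantified by qRT-PCR, normalized to ACTB, GAPDH, POLR2A, and fitted bidirectionally against DMSO.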

Read-out in a further assay: TIMP1, TIMP1 (gene 7076)
Description: LTEA_HepaRG_TIMP1: Life Technologies and Expression Analysis (LTEA) Assay for TIMP1 using HepaRG (AID 2283534).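 As to outcome: TaqMan qRT-PCR signal normalized to ACTB GAPDH and POLR2A housekeeping genes.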 In outline: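 Differentiated human HepaRG cells in serum-free induction medium were exposed 48 h to chemicals (8 half-log concentrations, top 100 uM, 0.5% DMSO). TIMP1 mRNA was quantified by TaqMan qRT-PCR, normalized to ACTB/GAPDH/POLR2A; bidirectional fit versus DMSO.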

Chain of Nuclear factor erythroid 2-related factor 2 (Homo sapiens) (Q16236 whole entry, looked up): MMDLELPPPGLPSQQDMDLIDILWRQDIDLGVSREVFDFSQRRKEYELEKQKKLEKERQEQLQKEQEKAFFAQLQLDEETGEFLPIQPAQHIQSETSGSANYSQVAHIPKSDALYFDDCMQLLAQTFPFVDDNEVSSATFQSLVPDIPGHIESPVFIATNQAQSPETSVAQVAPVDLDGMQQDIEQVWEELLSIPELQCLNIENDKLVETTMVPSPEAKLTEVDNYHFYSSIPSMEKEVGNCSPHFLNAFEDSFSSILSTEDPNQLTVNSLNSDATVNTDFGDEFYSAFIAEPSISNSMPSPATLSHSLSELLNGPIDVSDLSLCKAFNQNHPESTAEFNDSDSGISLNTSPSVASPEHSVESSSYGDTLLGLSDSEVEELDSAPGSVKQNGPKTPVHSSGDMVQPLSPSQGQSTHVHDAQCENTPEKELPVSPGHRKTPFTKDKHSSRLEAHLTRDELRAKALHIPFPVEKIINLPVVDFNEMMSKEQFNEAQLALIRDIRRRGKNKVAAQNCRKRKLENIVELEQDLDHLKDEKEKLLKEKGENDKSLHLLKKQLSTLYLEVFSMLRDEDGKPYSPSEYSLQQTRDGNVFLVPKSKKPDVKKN
Chain of Nuclear factor NF-kappa-B p105 subunit (Homo sapiens) (P19838 whole entry, looked up): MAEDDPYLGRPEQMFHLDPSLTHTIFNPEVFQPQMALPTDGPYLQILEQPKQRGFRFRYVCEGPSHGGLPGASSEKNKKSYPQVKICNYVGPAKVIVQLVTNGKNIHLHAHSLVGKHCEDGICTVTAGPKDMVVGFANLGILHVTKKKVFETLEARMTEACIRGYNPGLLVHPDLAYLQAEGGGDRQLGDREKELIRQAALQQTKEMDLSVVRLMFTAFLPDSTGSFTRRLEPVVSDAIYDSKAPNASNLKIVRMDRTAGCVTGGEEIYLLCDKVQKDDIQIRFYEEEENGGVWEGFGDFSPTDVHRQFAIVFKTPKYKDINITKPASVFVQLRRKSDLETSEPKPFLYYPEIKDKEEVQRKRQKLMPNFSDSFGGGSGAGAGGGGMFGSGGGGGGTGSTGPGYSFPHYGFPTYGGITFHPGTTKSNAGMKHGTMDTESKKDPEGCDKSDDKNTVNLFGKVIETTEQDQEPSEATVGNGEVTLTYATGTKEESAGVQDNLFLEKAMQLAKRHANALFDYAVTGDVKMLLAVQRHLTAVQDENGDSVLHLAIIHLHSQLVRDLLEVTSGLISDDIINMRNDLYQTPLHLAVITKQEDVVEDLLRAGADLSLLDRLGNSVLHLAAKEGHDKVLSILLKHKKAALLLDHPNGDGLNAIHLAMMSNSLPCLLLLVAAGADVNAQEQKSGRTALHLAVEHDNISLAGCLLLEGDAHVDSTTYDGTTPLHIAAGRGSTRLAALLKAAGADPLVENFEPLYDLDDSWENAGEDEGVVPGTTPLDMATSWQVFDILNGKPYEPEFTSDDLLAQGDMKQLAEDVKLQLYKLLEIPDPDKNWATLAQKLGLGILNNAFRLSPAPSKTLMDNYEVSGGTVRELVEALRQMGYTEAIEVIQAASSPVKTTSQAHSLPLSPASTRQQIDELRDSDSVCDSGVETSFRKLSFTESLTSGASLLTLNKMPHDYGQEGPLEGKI
Chain of Signal transducer and activator of transcription 3 (Homo sapiens) (P40763 whole entry, looked up): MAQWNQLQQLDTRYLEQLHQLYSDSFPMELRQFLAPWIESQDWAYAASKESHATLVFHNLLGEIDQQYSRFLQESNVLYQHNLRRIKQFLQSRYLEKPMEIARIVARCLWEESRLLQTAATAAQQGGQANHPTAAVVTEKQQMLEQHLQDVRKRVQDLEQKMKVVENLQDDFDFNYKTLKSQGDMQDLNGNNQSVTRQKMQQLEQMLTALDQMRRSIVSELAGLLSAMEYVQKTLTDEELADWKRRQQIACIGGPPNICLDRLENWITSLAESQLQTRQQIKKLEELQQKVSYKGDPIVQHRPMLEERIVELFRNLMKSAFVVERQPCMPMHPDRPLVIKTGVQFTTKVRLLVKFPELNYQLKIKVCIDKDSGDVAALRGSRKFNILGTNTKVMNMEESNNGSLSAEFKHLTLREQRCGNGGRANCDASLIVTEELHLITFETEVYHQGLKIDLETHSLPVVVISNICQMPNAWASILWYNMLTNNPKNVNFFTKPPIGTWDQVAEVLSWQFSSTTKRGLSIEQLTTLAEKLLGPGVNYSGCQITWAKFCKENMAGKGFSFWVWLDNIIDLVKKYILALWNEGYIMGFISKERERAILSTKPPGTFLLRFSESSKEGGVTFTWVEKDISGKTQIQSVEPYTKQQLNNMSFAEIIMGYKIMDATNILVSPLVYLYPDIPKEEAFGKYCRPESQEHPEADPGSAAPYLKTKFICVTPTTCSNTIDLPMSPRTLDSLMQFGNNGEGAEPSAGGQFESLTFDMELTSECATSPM

As to `Cc1ccc(-c2c(Cl)nc(C#N)n2S(=O)(=O)N(C)C)cc1`, the compound was called inactive in assay [1], in assay [3], in assay [4], in assay [11], in assay [12] and in [17]. Also, the call in assay [18] was inactive. The AC50 in assay [2] is 10.2 µM (active); with MYC, MYC (gene 4609) it was 13.1 µM (active); in assay [5], 7.7 µM (active); in [6], 50 µM (active); in assay [7], 32.2 µM (active); in assay [8], 16.8 µM (active). Besides, the AC50 in assay [9] was 50 µM (active); in assay [10] it was 50 µM (active); in assay [13] it was 2.73 µM (active); in assay [14], 18.4 µM (active); in assay [15], 31.1 µM (active); in assay [16], 10.3 µM (active). Moreover, in the assay with TIMP1, TIMP1 (gene 7076), the concentration at half-maximal activity (AC50) was 22.4 µM (active).
For the compound `CCNc1nc(Cl)nc(NC(C)C)n1`, the outcome was “inactive” in [1]; “inactive” in assay [2]; “inactive” in assay [3]; “inactive” with MYC, MYC (gene 4609); “inactive” in assay [4]; “inactive” in assay [5]. For the same compound, the call in [6], in assay [7], in assay [8], in assay [9], in [10] and in [11] was inactive. Besides, the call in assay [12], in assay [13], in assay [14], in [15], in [16] and in assay [17] was inactive. In addition, the outcome in assay [18] is “inactive”; in the assay with TIMP1, TIMP1 (gene 7076), “inactive”.
`C=CCC1=C(C)[C@@H](OC(=O)[C@@H]2[C@@H](C=C(C)C)C2(C)C)CC1=O`: the outcome in assay [1] is “inactive”; in assay [2], “inactive”; in [3], “inactive”; with MYC, MYC (gene 4609), “inactive”; in [4] it was “inactive”; in [6], “inactive”. In addition, the compound was called inactive in assay [7], in assay [8], in assay [10], in [11], in [12] and in assay [13]. The outcome is “inactive” in assay [15]; “inactive” in [16]; “inactive” in [17]; “inactive” in assay [18]; “inactive” in the assay with TIMP1, TIMP1 (gene 7076). Moreover, the results for the AC50 in assay [5] and in assay [9] were 22.6 µM (active) and 50 µM (active), respectively.
